ELG1 repair inh = inhibitors of ELG1-dependent DNA repair in HEK293T cells; HEK293T ELG1-luciferase reporter, luminescence, 16 h; DNA damage induced by 5-fluorouridine; Potency, µM (titrated, usually from 46.1 µM), most hits filed as inhibitors; 330,000 compounds, 2.3% hits; further: nearly all actives have a fitted effect of over 55% in size
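DMSO vehicle served as the neutral condition. Each well held 2,000 cells given 5-fluorouridine plus compound; after 16 hr at 37 °C/5% CO2, ONE-Glo was added and luciferase measured 30 min later.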
TDP1 cell CPT = growth inhibition of DT40 Tdp1-/-;hTDP1 cells with camptothecin (screen for TDP1 inhibitors). 420,000 compounds, 12% hits. Potency, µM (highest dose often 46.2 µM), most hits filed as inhibitors. chicken DT40 Tdp1-/-;hTDP1 cells + 20 nM CPT, ATP luminescence, 48 h; further: nearly all actives have a fitted effect of over 55% in size
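Chicken DT40 Tdp1-/- cells complemented with human TDP1, 400 cells/well, exposed to compounds plus 20 nM camptothecin for at least 48 h at 37 C; viability read as ATP content by CellTiter-Glo luminescence.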
TDP1 cell noCPT = qHTS for Inhibitors of human tyrosyl-DNA phosphodiesterase 1 (TDP1): qHTS in cells in absence of CPT. AID 686978, 2013. Potency, µM (highest dose often 46.2 µM), actives largely listed as inhibitors. 420,000 compounds, 15% hits. DT40 Tdp1-/- hTDP1 cells, no CPT, ATP luminescence, 48 h; further: nearly all actives have a fitted effect of over 55% in size
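Stably hTDP1-transfected Tdp1-null chicken DT40 cells were treated with library compounds minus camptothecin and grown for at least 48 hr at 37 °C, after which cellular ATP was quantified by luminescence.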
12-LOX inh = inhibitors of human 12S-lipoxygenase ALOX12 | purified 12hLO, xylenol orange hydroperoxide absorbance | AID 1671190 | 580,000 compounds, 1.1% hits | P18054 | Potency, µM (series often up to 108 µM), usual class: inhibitors
Target sequence (P18054 whole entry, looked up): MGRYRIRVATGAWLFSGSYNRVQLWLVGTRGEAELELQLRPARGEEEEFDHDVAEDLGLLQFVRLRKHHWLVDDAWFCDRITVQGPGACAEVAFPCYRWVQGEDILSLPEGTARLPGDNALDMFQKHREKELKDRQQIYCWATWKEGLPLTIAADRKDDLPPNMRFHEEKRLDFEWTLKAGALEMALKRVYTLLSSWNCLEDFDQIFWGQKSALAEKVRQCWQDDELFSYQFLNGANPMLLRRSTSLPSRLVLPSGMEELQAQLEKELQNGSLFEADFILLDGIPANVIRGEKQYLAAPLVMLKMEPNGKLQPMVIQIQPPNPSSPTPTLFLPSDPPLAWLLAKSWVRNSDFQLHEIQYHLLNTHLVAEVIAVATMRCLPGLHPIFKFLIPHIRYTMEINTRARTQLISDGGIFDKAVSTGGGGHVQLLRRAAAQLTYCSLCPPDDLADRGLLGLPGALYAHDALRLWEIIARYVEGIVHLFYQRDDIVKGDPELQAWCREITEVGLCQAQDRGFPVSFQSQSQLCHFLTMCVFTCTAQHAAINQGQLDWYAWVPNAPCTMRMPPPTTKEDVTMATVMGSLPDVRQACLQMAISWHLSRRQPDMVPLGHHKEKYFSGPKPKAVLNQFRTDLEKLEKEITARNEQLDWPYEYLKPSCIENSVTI
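Hydroperoxide product was detected by ferrous iron/xylenol orange as the 573 to 405 nm absorbance ratio. Arachidonic acid at 40 uM (final) was turned over for 30 min at room temperature by 150 nM human 12hLO, pH 7.0 Hepes buffer, after 15 min compound preincubation.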
VP16 counter = inhibits Gal4-VP16 luciferase reporter, ROR gamma counter-screen; Drosophila S2 Gal4-VP16 UAS-luciferase, luminescence, 20 h; Potency, µM (doses to about 53.6 µM), usual class: inhibitors; 310,000 compounds, 3.5% hits;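 further: Gal4-VP16 expression switched on by copper sulfate through the metallothionein promoter; nearly all actives have a fitted effect of over 50% in size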
RORgamma inh = blocks mouse ROR gamma transcriptional activity; AID 2551; Potency, µM (highest dose often 53.6 µM), hits mostly inhibitors; Drosophila S2 Gal4-RORgamma UAS-luciferase reporter, 20 h; P51450; 310,000 compounds, 5.4% hits; further: nearly all actives have a fitted effect of over 60% in size
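Read-out: Photinus luciferase luminescence; inhibitors lower reporter signal. Insect Schneider cells with Gal4-ROR gamma fusion under metallothionein promoter, UAS reporter; 700 uM final copper sulfate induction, 20 hr, ambient temperature.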
Hits are given with their value; ! = not confirmed by another sample; [ ] = dose if it differs, or a comment. Shown are actives, neighbours in structure and some others; about 15% of the full set was active somewhere. The call rests on the fitted dose curve; in most records, active means well fitted curve in the direction sought with a large enough effect; inconclusive means small, poorly fitted or top-dose-only effect, or another doubt; inactive means no such curve, though single readings can be large; an effect the other way counts as inactive or inconclusive.

For CCCNC(=O)C(Cc1ccccc1)NC(=O)c1ccccn1 (centres undefined) the results were ELG1 repair inh inactive, TDP1 cell CPT inactive, TDP1 cell noCPT inactive and 12-LOX inh inactive.
Screening CN(C[C@H](Cc1ccccc1)N(C[C@@H](CC1CCCCC1)N(CCc1ccccc1)N=O)N=O)N=O returned ELG1 repair inh inactive, TDP1 cell CPT inconclusive, TDP1 cell noCPT inconclusive, 12-LOX inh inactive, VP16 counter inactive and RORgamma inh inactive.
Screening Cc1cc(C(=O)N[C@H](c2ccccc2)[C@@]2(C)C[C@@H]2[C@@H](C)C(=O)Nc2ccc3ccccc3c2)n(C)n1 returned ELG1 repair inh inconclusive, TDP1 cell CPT inconclusive, TDP1 cell noCPT 23µM, 12-LOX inh inconclusive, VP16 counter inactive and RORgamma inh inconclusive.
Screening Cn1c(=O)c2[nH]c(NN=Cc3cccc(Br)c3)nc2n(C)c1=O returned TDP1 cell CPT 23µM, TDP1 cell noCPT 15µM and 12-LOX inh inactive.
`COC(=O)C1=C/C=C\CN(C(c2ccccc2)c2ccccc2)/C=C\1C(=O)OC` gave TDP1 cell CPT inconclusive, TDP1 cell noCPT 21µM and 12-LOX inh inconclusive.
Screening COc1ccc(C(=O)C2CCCN(C(=O)c3ccc4cc[nH]c4c3)C2)c(C)c1 (centres undefined) returned ELG1 repair inh inconclusive, TDP1 cell CPT 16.4µM, TDP1 cell noCPT inconclusive, 12-LOX inh inactive, VP16 counter inactive and RORgamma inh inactive.
`CCOC(=O)c1cccc(NC(=O)N2CC[C@@H](CC(=O)NCCOC)[C@@H](CC)C2)c1` gave 12-LOX inh inactive.
`CNC(=O)c1[nH]cnc1C(=O)N[C@@H](C)C(=O)OCc1ccccc1` gave ELG1 repair inh inconclusive, TDP1 cell CPT inconclusive, TDP1 cell noCPT inactive, 12-LOX inh inactive, VP16 counter inactive and RORgamma inh inactive.
Screening NC(=S)N/N=C\c1c(OCc2ccccc2Cl)ccc2ccccc12 returned ELG1 repair inh inconclusive, TDP1 cell CPT 6.5µM, TDP1 cell noCPT inconclusive, 12-LOX inh 22µM, VP16 counter 3.2µM and RORgamma inh 1.1µM.
CC(=O)Nc1ccc(CN(C)c2c(C)nc3ccc(C(=O)Nc4ccc(Cl)c(Cl)c4)cn23)cc1 was read as TDP1 cell CPT inconclusive, TDP1 cell noCPT inconclusive and 12-LOX inh inactive.
For COc1ccc(CC(=O)NCc2ccccc2)cc1 the results were ELG1 repair inh inactive, TDP1 cell CPT 2.6µM, TDP1 cell noCPT 2.9µM, 12-LOX inh inactive, VP16 counter inactive and RORgamma inh inactive.
Cc1ccc(/C=N/NS(=O)(=O)c2ccc(C)c([N+](=O)[O-])c2)o1 was read as 12-LOX inh inactive.
For CCN(CC1CCCN(CCc2cccc(F)c2)C1)C(=O)c1cc2ccccc2o1 (centres undefined) the results were ELG1 repair inh inactive, TDP1 cell CPT 25.9µM, TDP1 cell noCPT 18.4µM, 12-LOX inh inactive, VP16 counter inactive and RORgamma inh inactive.
For CCOC(=O)c1c(-c2ccccc2)csc1NC(=O)CSc1ccccc1 the results were ELG1 repair inh inactive, TDP1 cell CPT inactive, TDP1 cell noCPT inconclusive, 12-LOX inh inactive, VP16 counter inconclusive and RORgamma inh inactive.
`CCc1nc(Nc2ccc3c(c2)OCO3)c2oc3ccccc3c2n1` gave ELG1 repair inh inconclusive, TDP1 cell CPT 21µM, TDP1 cell noCPT 12µM, 12-LOX inh inactive, VP16 counter inactive and RORgamma inh inactive.
COC(=O)c1sc(-c2ccc(Cl)cc2)cc1NC(=O)/C=C/C(=O)O was read as ELG1 repair inh inactive, TDP1 cell CPT 5.8µM, TDP1 cell noCPT 6.5µM, 12-LOX inh inactive, VP16 counter inconclusive and RORgamma inh inconclusive.
`C=C(Cl)CN1CCC(CNC(C)=O)CC1` gave 12-LOX inh inactive.
`COc1ccccc1-c1nc(NCc2cnc(C)cn2)c2ccccc2n1` gave TDP1 cell CPT 16.4µM, TDP1 cell noCPT inconclusive, 12-LOX inh 20µM, VP16 counter inactive and RORgamma inh inactive.
`CCc1ccc(NC(=O)c2ccc3c(Cl)c4c(nc3c2)CCCC4)cc1` gave 12-LOX inh inactive.
`COc1ccc(C2=Nn3c(nnc3-c3cccc(OC)c3OC)SC2)c(OC)c1` gave VP16 counter 18µM and RORgamma inh inconclusive.
Screening C[C@@H]1CCC(=O)N(CC[C@H](Oc2ccccc2)c2ccccc2)CC1 returned ELG1 repair inh inactive, TDP1 cell CPT inconclusive, TDP1 cell noCPT 13µM, 12-LOX inh inactive, VP16 counter inactive and RORgamma inh inactive.
Oc1ccc(/C=N/NC(=S)NCCN2CCOCC2)c(O)c1 was read as ELG1 repair inh inactive, TDP1 cell CPT inconclusive, TDP1 cell noCPT inconclusive, 12-LOX inh inactive, VP16 counter inactive and RORgamma inh 13µM.
Screening CCOc1ccccc1C(=O)Nc1cccc(-c2nc3ccccc3s2)c1 returned TDP1 cell CPT 6.5µM, TDP1 cell noCPT 5.2µM and 12-LOX inh inconclusive.
CC(C)(C)C(=O)NCC(O)COc1ccc(C(F)(F)F)cc1 (centres undefined) was read as 12-LOX inh inactive.
`CNC(=O)c1ccc(CNC(=O)C2CCCC2)cc1` gave 12-LOX inh inactive.
COc1ccc(C(=O)NCCn2ccn3nc(-c4ccc(C)c(C)c4)cc3c2=O)cc1 was read as 12-LOX inh inactive.
Screening O=C1CC(N(CCc2ccccc2)C(=S)Nc2ccccc2)C(=O)N1c1ccccc1 (centres undefined) returned ELG1 repair inh inactive, TDP1 cell CPT inconclusive, TDP1 cell noCPT inconclusive, 12-LOX inh inactive, VP16 counter inactive and RORgamma inh inconclusive.
For COc1ccc([N+](=O)[O-])c(S(=O)(=O)c2ccc(Cl)cc2)n1 the results were ELG1 repair inh inactive, TDP1 cell CPT 1.03µM, TDP1 cell noCPT 0.651µM, 12-LOX inh inactive, VP16 counter inconclusive and RORgamma inh inconclusive.
`CCOc1cccc2cc(C(=O)Oc3ccc(OC)cc3)c(=O)oc12` gave ELG1 repair inh inactive, TDP1 cell CPT inactive, TDP1 cell noCPT inactive, 12-LOX inh 35.5µM, VP16 counter inconclusive and RORgamma inh inactive.
COc1cccc(NC(=O)CCN2CCN(c3ccccc3)CC2)c1 was read as TDP1 cell CPT inconclusive, TDP1 cell noCPT 10µM and 12-LOX inh inactive.
Cc1cc(-c2ccnc(-n3ncc(C(=O)NCc4cccnc4)c3C3CC3)n2)c(C)s1 was read as TDP1 cell CPT inactive[9.04 µM], TDP1 cell noCPT inconclusive and 12-LOX inh inactive.
For CC(C)(C)NC(=S)N/N=C\c1ccc(-c2ccc([N+](=O)[O-])cc2)o1 the results were ELG1 repair inh 21µM, TDP1 cell CPT 9.2µM, TDP1 cell noCPT 9.2µM, 12-LOX inh 45µM, VP16 counter inconclusive and RORgamma inh inconclusive.

Source: PubChem
